The values that follow come from PubChem BioAssay (NCI).

The panel holds about 83,000 compounds, 20% with a hit somewhere; the sample as a whole holds those more often.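 96-well plates, one dose, 48 hours. Percent growth reported; active if below 10.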 Unmarked numbers belong to inactive results. Activity calls are given as the source filed them.

Test systems include T-47D breast; BT-549 breast; MDA-MB-435 melanoma; SW-620 colon; MCF7 breast; HCT-116 colon; HCC-2998 colon; KM12 colon; MDA-MB-468 breast.
Assay in all cases: NCI-60 one-dose screen, 48 h (100 = growth as untreated, 0 = no growth, -100 = all killed)
Conditions in all cases: 10 µM unless noted

In the case of `CCCCCCCCCCCCCCCCCC(=O)Nc1ccc(OC)cc1`, the growth is 108% in the experiment with T-47D breast; 108% with BT-549 breast; 115% in the experiment with MDA-MB-435 melanoma; 103% with SW-620 colon; 93.3% with MCF7 breast; 102% in the experiment on HCT-116 colon. Further, the growth is 122% in the experiment with HCC-2998 colon, 101% in the experiment with KM12 colon and 99.8% in the experiment on MDA-MB-468 breast.
On to `Clc1ccccc1Nc1nnc(-c2c[nH]c3ccccc23)o1`, for which the growth in the experiment on T-47D breast is 27.3%; in the experiment on BT-549 breast it was 25.1%; in the experiment on MDA-MB-435 melanoma, -44.2% (active); in the experiment with SW-620 colon, 29%; in the experiment on MCF7 breast it was 14.9%; in the experiment with HCT-116 colon, 8.25% (active). Also, the figures for the growth in the experiment with HCC-2998 colon, in the experiment on KM12 colon and in the experiment with MDA-MB-468 breast were 6.55% (active), 15% and -22.5% (active), respectively.
For the compound `COc1ccc(C(=O)c2cc(C(C)=O)c3c(C)cc(C)cn23)cc1`, the growth in the experiment with T-47D breast was 48.6%; with BT-549 breast it was 25.4%; with MDA-MB-435 melanoma, 49.1%; with SW-620 colon, 82.2%; with MCF7 breast, 35.2%; with HCT-116 colon it was 19.6%. The growth was 76.1% with HCC-2998 colon, 71.2% in the experiment with KM12 colon and 59.6% in the experiment on MDA-MB-468 breast.
With `COc1cccc2nc(Nc3cccc(NC(=O)c4ccc(CN5CCN(C)CC5)c(C(F)(F)F)c4)c3)ccc12`, the growth with T-47D breast is -75.9% (active); in the experiment on BT-549 breast, -93.7% (active); with MDA-MB-435 melanoma it was -98.1% (active); with SW-620 colon, -92.8% (active); with MCF7 breast, -79.2% (active); with HCT-116 colon, -66.9% (active). The values for the growth in the experiment with HCC-2998 colon, in the experiment on KM12 colon and with MDA-MB-468 breast were -96.8% (active), -51.1% (active) and -97.2% (active), respectively.
Regarding `O=C(N/N=C/c1occc1Br)c1[nH]c2ccc(Br)cc2c1-c1ccccc1`, the growth in the experiment on T-47D breast was -77% (active); in the experiment on BT-549 breast, -89.4% (active); with MDA-MB-435 melanoma it was -90.4% (active); in the experiment on SW-620 colon, -86.3% (active); with MCF7 breast, -66.9% (active); with HCT-116 colon it was -74.5% (active). For the same compound, the figures for the growth with HCC-2998 colon, in the experiment on KM12 colon and in the experiment with MDA-MB-468 breast were -89.6% (active), -46.6% (active) and -75.1% (active), respectively.
As for `Cc1ccc2nc(COc3ccc(C(=O)NNC(=O)Nc4ccc(Cl)c(C(F)(F)F)c4)cc3)[nH]c2c1`, the growth with T-47D breast is -24.8% (active); with BT-549 breast, -2.01% (active); with MDA-MB-435 melanoma, 8.76% (active); with SW-620 colon, 43.4%; with MCF7 breast, 53.4%; in the experiment with HCT-116 colon it was 4.51% (active). Also, the values for the growth in the experiment on HCC-2998 colon, with KM12 colon and in the experiment on MDA-MB-468 breast were 70.1%, 24.9% and -56.9% (active), respectively.
For `COc1ccc(-c2nc3ccc(-c4nnc(SCc5ccccc5)o4)cc3[nH]2)cc1`, the growth in the experiment with T-47D breast was -41.9% (active); with BT-549 breast, -54% (active); in the experiment on MDA-MB-435 melanoma it was -29.5% (active); in the experiment with SW-620 colon, 7.51% (active); in the experiment with MCF7 breast it was -20.2% (active); with HCT-116 colon, -60.5% (active). In addition, the growth with HCC-2998 colon was 25.4%; with KM12 colon, 16.5%; with MDA-MB-468 breast, -23.8% (active).
For `COc1ccc(N=Nc2c(N)nn3c(-c4ccc([N+](=O)[O-])cc4)ccnc23)cc1`, the growth in the experiment on T-47D breast was 81.6%; with BT-549 breast, 94%; with MDA-MB-435 melanoma it was 107%; with SW-620 colon, 98.4%; with MCF7 breast, 95.3%; in the experiment on HCT-116 colon, 97.9%. The figures for the growth in the experiment with HCC-2998 colon, with KM12 colon and in the experiment with MDA-MB-468 breast were 113%, 102% and 105%, respectively.
`O=C1Nc2cc(-c3ccc(NS(=O)(=O)c4ccc(-c5ccccc5)cc4)cc3)ccc2/C1=C/c1ccc[nH]1`: the growth in the experiment with T-47D breast was 3.17% (active); in the experiment with BT-549 breast, 3.7% (active); in the experiment on MDA-MB-435 melanoma, 40.3%; with SW-620 colon it was 8.95% (active); in the experiment with MCF7 breast, -25.2% (active); in the experiment with HCT-116 colon, 20.3%. Also, the growth was 50.8% with HCC-2998 colon, 34.2% with KM12 colon and -52.5% (active) in the experiment with MDA-MB-468 breast.
On to `Nc1nc(-c2ccccc2)c(N=Nc2ccc(Cl)cc2Cl)s1`, for which the growth in the experiment with T-47D breast was 25.4%; in the experiment on BT-549 breast, -47.2% (active); in the experiment with MDA-MB-435 melanoma, -51.7% (active); with SW-620 colon, -59.7% (active); with MCF7 breast, -28.9% (active); in the experiment on HCT-116 colon, -80.6% (active). Further, the growth with HCC-2998 colon is -87.7% (active); with KM12 colon it was -70.8% (active); with MDA-MB-468 breast, -63.3% (active).
Regarding `O=C(N/N=C/c1ccsc1)c1[nH]c2ccc(Br)cc2c1-c1ccccc1`, the growth with T-47D breast was -21.6% (active); with BT-549 breast, -86% (active); with MDA-MB-435 melanoma, -85.3% (active); in the experiment on SW-620 colon, -68% (active); in the experiment with MCF7 breast, -50.9% (active); in the experiment on HCT-116 colon, -71% (active). The growth in the experiment with HCC-2998 colon was -59.4% (active); with KM12 colon, -49.3% (active); in the experiment on MDA-MB-468 breast it was -25.6% (active).
On to `COC(=O)c1c(C(=O)OC)c2c3ccccc3c3ccccc3n2c1C(=O)C(F)(F)F`, for which the growth in the experiment on T-47D breast is 101%; in the experiment with BT-549 breast, 106%; in the experiment on MDA-MB-435 melanoma, 102%; with SW-620 colon, 97.1%; with MCF7 breast, 91.6%; with HCT-116 colon, 98.7%. For the same compound, the growth in the experiment on HCC-2998 colon was 122%; in the experiment on KM12 colon, 106%; in the experiment with MDA-MB-468 breast, 92%.
On to `Cc1nn(-c2ccccc2)c2nc(C)n(CC(=O)N/N=C/c3cccc([N+](=O)[O-])c3)c(=O)c12`, for which the growth with T-47D breast is 77.6%; in the experiment with BT-549 breast, 82.8%; in the experiment on MDA-MB-435 melanoma, 101%; in the experiment with SW-620 colon it was 101%; in the experiment with MCF7 breast it was 85.5%; in the experiment with HCT-116 colon, 87.6%. Also, the growth with HCC-2998 colon was 116%; in the experiment on KM12 colon, 101%; in the experiment on MDA-MB-468 breast, 93.3%.
